Data from PubChem BioAssay (NCATS).
Records with an inconclusive call do not appear. Values without a mark were called inactive. Active and inactive are the calls of the source. Calls come from the whole dose curve; as a rule, active = well fitted inhibition curve with a large enough effect; inconclusive = small, poorly fitted or top-dose-only effect; inactive = no such curve, though single readings can be large or run the other way. Residues, ends and D or L forms follow the SMILES beside them.

experiment: BET inhibitor-based combinations targeting novel dependencies in MECOM-rearranged (r) AML: MV-4-11 cell line (AID 2202233); settings: MV-4-11 AML viability, CellTiter-Glo luminescence, 48 h; series mostly up to 46 µM; viability, % of control: at the top concentration; note: nearly all actives have a fitted effect of over 45% in size;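 for viability, % of control: plate controls were DMSO for no effect and blank wells for full effect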
Method in brief: (§1)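 Activity is given as area under the curve and as Z-AUC, mean-centred within each cell line. It comes from 11-point dose curves normalized to DMSO and empty wells. CellTiter-Glo luminescence was read after 48 hr drug exposure of 500 cells/well.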
Potency is the fitted concentration of half-maximal effect.

| Compound | Potency | viability, % of control |
| --- | --- | --- |
| CN1CCN(c2ncc(-c3cc(Cl)cc(Cl)c3Cl)c(N)n2)CC1 | 8.33 µM (active) | – |
| CN(C)CCN1C(=O)c2cccc3cc(N)cc(c23)C1=O | 3.72 µM (active) | – |
| Fc1ccc(Cl)cc1-c1nc(Nc2ccncc2)c2nccnc2n1 | – | 122% |
| CCCCCN=C(N)N/N=C/c1c[nH]c2ccc(OC)cc12 | 8.33 µM (active) | – |
| O=[N+]([O-])c1cn2c(n1)OC[C@@H](OCc1ccc(OC(F)(F)F)cc1)C2 | – | 96.2% |
| CN1CCN2c3ncccc3Cc3ccccc3C2C1 (configuration not stated) | – | 105% |
| C=C1c2cccc(O)c2C(O)=C2C(=O)[C@@]3(O)C(O)=C(C(N)=O)C(=O)[C@@H](N(C)C)[C@@H]3[C@@H](O)[C@H]12 | – | 111% |
| CCn1c(-c2nonc2N)nc2c(C#CC(C)(C)O)ncc(OC[C@H]3CCCNC3)c21 | 18.6 µM (active) | – |
| O=C1NC(=O)/C(=C/c2ccc3nccnc3c2)S1 | – | 88.4% |
| Cn1c(=O)c2c(ncn2CC(O)CO)n(C)c1=O (configuration not stated) | – | 106% |
| CCCC1OC2C[C@@H]3[C@H]4CCC5=CC(=O)C=C[C@]5(C)[C@H]4C(O)C[C@]3(C)[C@]2(C(=O)CO)O1 (some centres not stated) | 20.9 µM (active) | – |
| COC(=O)[C@H](Cc1ccccc1)NC(=O)[C@@H](N)CC(=O)O (H-Asp-Phe-OMe) | – | 127% |
| CC1=C(CC(=O)O)c2cc(F)ccc2C1=Cc1ccc(S(C)=O)cc1 (configuration not stated) | 18.6 µM (active) | – |
| NC(=O)Nc1sc(-c2ccc(F)cc2)cc1C(N)=O | 1.86 µM (active) | – |
| O=C(O)c1nc(=O)[nH]c(=O)[nH]1 | – | 139% [at 15.6 µM] |
| O=c1[nH]c(=O)n([C@H]2C[C@H](O)[C@@H](CO)O2)cc1I | 18.6 µM (active) | – |
| CCCn1c(=O)c2[nH]c(C34CC5CC3C[C@@H](C5)C4)nc2n(CCC)c1=O | 20.9 µM (active) | – |
| O=C(O)C(O)Cc1ccc(O)c(O)c1 (configuration not stated) | – | 96.8% [at 92.2 µM] |
| Cc1ccc(C(C)(O)c2nc3ccccc3s2)c(C)c1 (configuration not stated) | 18.6 µM (active) | – |
| N#Cc1ccnc(Nc2cc(C3CCN(C4COC4)CC3)cc(N3CCC(F)(F)C3)n2)c1 | 0.235 µM (active) | – |

| Compound | Potency | viability, % of control |
| --- | --- | --- |
| COC(c1ccccc1)(c1ccccc1)[C@H](Oc1nc(C)cc(C)n1)C(=O)O | – | 111% |
| COc1cc(OC)c(C(=O)CCCN2CCCC2)c(OC)c1 | – | 94.2% |
| COc1ccc(C=Cc2cc(OC)c(OC)c(OC)c2)cc1NC(=O)[C@H](N)CO | 0.296 µM (active) | – |
| CC[C@H](C=C[C@@H](C)[C@H]1CC[C@H]2[C@@H]3CC=C4C[C@@H](O)CC[C@]4(C)[C@@H]3CC[C@]12C)C(C)C | – | 128% [at 15.6 µM] |
| C=Cc1c(C)c2cc3nc(cc4[nH]c(cc5nc(cc1[nH]2)C(C)=C5CCC(=O)O)c(CCC(=O)OC)c4C)[C@@]1(C)C3=CC=C(C(=O)OC)[C@H]1C(=O)OC | 26.3 µM (active) | – |
| CN1C(=O)c2sccc2N(C)c2nc(Nc3ccc(S(N)(=O)=O)cc3)ncc21 | 1.05 µM (active) | – |
| Cc1ccc(S(=O)(=O)NC(=O)NN2CC3CCCC3C2)cc1 (configuration not stated) | – | 122% |
| O=C1NCCc2[nH]c(-c3ccncc3)cc21 | 1.86 µM (active) | – |
| O=[N+]([O-])c1ccc(Nc2ccccc2-c2ccccc2)c2nonc12 | 26.3 µM (active) | – |
| Cc1ccc(C(=O)Nc2ccc(CN3CCN(C)CC3)c(C(F)(F)F)c2)cc1C#Cc1cnc2cccnn12 | 0.0263 µM (active) | – |
| O=c1c(O)c(-c2ccc(O)cc2)oc2cc(O)cc(O)c12 | 9.34 µM (active) | – |
| C#CCN[C@@H]1CCc2ccccc21 | – | 124% |
| Cc1cc(Nc2cc(NC(=O)c3c(Cl)cccc3Cl)ccn2)nc(N)n1 | 0.332 µM (active) | – |
| O=C(O)c1ccc(-c2c[nH]c3ncc(-c4ccccc4)cc23)cc1C1CCCC1 | 2.95 µM (active) | – |
| CC(=O)NC(CS)C(=O)O (configuration not stated) | – | 116% |
| C[C@H](CCC(=O)O)[C@H]1CCC2C3C[C@H](O)[C@@H]4C[C@H](O)CC[C@]4(C)C3CC[C@@]21C (some centres not stated) | – | 112% |
| O=S(=O)(O)CCSSCCS(=O)(=O)O | – | 125% |
| CCOc1ccccc1N=Nc1c(C)[nH]n(-c2nc(-c3ccccc3)cs2)c1=O | – | 122% |
| Cc1ccc(O)c(C(CCN(C(C)C)C(C)C)c2ccccc2)c1 (configuration not stated) | – | 123% |
| Cc1cc2c(cc1CC(=O)c1sccc1S(=O)(=O)Nc1onc(C)c1Cl)OCO2 | – | 32.7% |

experiment: BET inhibitor-based combinations targeting novel dependencies in MECOM-rearranged (r) AML: HNT-34 cell line (AID 2202234); settings: HNT-34 AML viability, CellTiter-Glo luminescence, 48 h; series mostly up to 46 µM; viability (% of control): at the top concentration; note: nearly all actives have a fitted effect of over 35% in size;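 for viability (% of control): plate controls were vehicle wells for no effect and cell-free wells for full effect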
Method in brief: as §1

| Compound | Potency | viability (% of control) |
| --- | --- | --- |
| CN(C)CCN1C(=O)c2cccc3cc(N)cc(c23)C1=O | 10.5 µM (active) | – |
| Fc1ccc(Cl)cc1-c1nc(Nc2ccncc2)c2nccnc2n1 | – | 115% |
| CCCCCN=C(N)N/N=C/c1c[nH]c2ccc(OC)cc12 | 9.34 µM (active) | – |
| CCn1c(-c2nonc2N)nc2c(C#CC(C)(C)O)ncc(OC[C@H]3CCCNC3)c21 | 16.6 µM (active) | – |
| O=C1NC(=O)/C(=C/c2ccc3nccnc3c2)S1 | – | 92.9% |
| Cn1c(=O)c2c(ncn2CC(O)CO)n(C)c1=O (configuration not stated) | – | 107% |
| COC(=O)[C@H](Cc1ccccc1)NC(=O)[C@@H](N)CC(=O)O (H-Asp-Phe-OMe) | – | 100% |
| CC1=C(CC(=O)O)c2cc(F)ccc2C1=Cc1ccc(S(C)=O)cc1 (configuration not stated) | 18.6 µM (active) | – |
| NC(=O)Nc1sc(-c2ccc(F)cc2)cc1C(N)=O | 1.66 µM (active) | – |
| O=C(O)c1nc(=O)[nH]c(=O)[nH]1 | – | 102% [at 15.6 µM] |
| O=C(O)C(O)Cc1ccc(O)c(O)c1 (configuration not stated) | – | 91.6% [at 92.2 µM] |
| COC(c1ccccc1)(c1ccccc1)[C@H](Oc1nc(C)cc(C)n1)C(=O)O | – | 94% |
| CC[C@H](C=C[C@@H](C)[C@H]1CC[C@H]2[C@@H]3CC=C4C[C@@H](O)CC[C@]4(C)[C@@H]3CC[C@]12C)C(C)C | – | 102% [at 15.6 µM] |
| C=Cc1c(C)c2cc3nc(cc4[nH]c(cc5nc(cc1[nH]2)C(C)=C5CCC(=O)O)c(CCC(=O)OC)c4C)[C@@]1(C)C3=CC=C(C(=O)OC)[C@H]1C(=O)OC | 18.6 µM (active) | – |
| CN1C(=O)c2sccc2N(C)c2nc(Nc3ccc(S(N)(=O)=O)cc3)ncc21 | 0.934 µM (active) | – |
| Cc1ccc(S(=O)(=O)NC(=O)NN2CC3CCCC3C2)cc1 (configuration not stated) | – | 106% |
| O=C1NCCc2[nH]c(-c3ccncc3)cc21 | 3.32 µM (active) | – |
| O=[N+]([O-])c1ccc(Nc2ccccc2-c2ccccc2)c2nonc12 | 23.5 µM (active) | – |
| Cc1ccc(C(=O)Nc2ccc(CN3CCN(C)CC3)c(C(F)(F)F)c2)cc1C#Cc1cnc2cccnn12 | 0.0083 µM (active) | – |
| C#CCN[C@@H]1CCc2ccccc21 | – | 113% |
| Cc1cc(Nc2cc(NC(=O)c3c(Cl)cccc3Cl)ccn2)nc(N)n1 | 0.296 µM (active) | – |
| CC(=O)NC(CS)C(=O)O (configuration not stated) | – | 96.2% |
| C[C@H](CCC(=O)O)[C@H]1CCC2C3C[C@H](O)[C@@H]4C[C@H](O)CC[C@]4(C)C3CC[C@@]21C (some centres not stated) | – | 99.1% |
| O=S(=O)(O)CCSSCCS(=O)(=O)O | – | 104% |
| CCOc1ccccc1N=Nc1c(C)[nH]n(-c2nc(-c3ccccc3)cs2)c1=O | – | 96.4% |
| Cc1ccc(O)c(C(CCN(C(C)C)C(C)C)c2ccccc2)c1 (configuration not stated) | – | 93.6% |
| Cc1cc2c(cc1CC(=O)c1sccc1S(=O)(=O)Nc1onc(C)c1Cl)OCO2 | – | 43.3% |
